KCNQ2 pot: potentiators of rat KCNQ2 potassium channel | actives 0.54% (n = 310,000) | AID 2239, 2010 | CHO-K1 KCNQ2, FluxOR thallium flux fluorescence; hits give high values | Potassium voltage-gated channel subfamily KQT member 2 (Rattus norvegicus), O88943 | B-score at 10 µM;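 active means fluorescence ratio B-score at least 3 SD of library B-scores, with initial fluorescence B-score within 3 of them, cut at about 5.3 in these data; same plate scores as AID 2156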;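 further: B-score of peak minus minimum over baseline fluorescence ratio after K+ and Tl+ stimulus; positive B-score means potentiation of KCNQ2 with more thallium influx and brighter signal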
Target sequence (O88943 whole entry, looked up): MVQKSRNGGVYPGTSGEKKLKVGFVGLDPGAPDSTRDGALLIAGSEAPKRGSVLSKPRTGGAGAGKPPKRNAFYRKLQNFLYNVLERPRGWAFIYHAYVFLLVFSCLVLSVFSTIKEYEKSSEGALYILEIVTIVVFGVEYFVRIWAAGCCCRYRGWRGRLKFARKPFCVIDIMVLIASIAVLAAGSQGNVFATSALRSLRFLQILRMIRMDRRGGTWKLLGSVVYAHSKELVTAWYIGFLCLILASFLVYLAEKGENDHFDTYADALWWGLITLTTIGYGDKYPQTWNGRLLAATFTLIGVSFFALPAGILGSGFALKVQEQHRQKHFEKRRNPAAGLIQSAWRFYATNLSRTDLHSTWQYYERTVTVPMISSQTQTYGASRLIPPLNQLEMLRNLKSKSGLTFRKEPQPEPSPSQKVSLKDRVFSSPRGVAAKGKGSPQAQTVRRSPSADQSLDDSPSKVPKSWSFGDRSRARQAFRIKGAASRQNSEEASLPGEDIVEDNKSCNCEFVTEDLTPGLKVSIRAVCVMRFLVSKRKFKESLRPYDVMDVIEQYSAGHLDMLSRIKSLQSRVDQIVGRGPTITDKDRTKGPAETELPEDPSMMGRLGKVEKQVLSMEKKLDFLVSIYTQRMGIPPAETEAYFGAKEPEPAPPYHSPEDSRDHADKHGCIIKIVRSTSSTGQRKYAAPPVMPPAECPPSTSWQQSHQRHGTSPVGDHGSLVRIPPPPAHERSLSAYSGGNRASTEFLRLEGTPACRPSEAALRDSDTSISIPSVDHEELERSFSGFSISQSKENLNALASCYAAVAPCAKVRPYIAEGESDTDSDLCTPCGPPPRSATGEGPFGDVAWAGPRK
KCNQ2 inh: rat KCNQ2 potassium channel inhibitors, primary screen, cell-based, CHO-K1, FluxOR thallium flux, B-score | Potassium voltage-gated channel subfamily KQT member 2 (Rattus norvegicus), O88943 | 20 min; hits give low values | B-score at 10 µM | actives 1.1% (n = 310,000);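 active means fluorescence ratio B-score at most minus 3 library SDs, with starting brightness B-score within 2 library SDs, cut at about -5.5 in these data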
Kir21 confirm: mouse Kir2.1 channel blockers, retest, confirmation, cell-based, FluxOR thallium flux, duplicate | actives 41% (n = 2,300) | Kir2.1-expressing cells, FluxOR thallium flux fluorescence; hits give low values | shares compounds with KCNQ2 pot | Tl flux remaining, % of negative control (hits give low values), % at 10 µM;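 active means Primary-screen hit whose thallium flux fell at least 3 control SD below untreated wells in both duplicates, with normal baseline fluorescence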;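 further: 0% = blank wells without stimulus and 100% = stimulated no-compound controls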
HEK293 ctr: parental HEK293 activity in Kir2.1 inhibitor counter-screen; shares compounds with KCNQ2 pot; actives 19% (n = 2,300); AID 2105; FluxOR signal as % of negative control (100 = no effect), % at 10 µM; parental HEK293 cells, FluxOR thallium flux fluorescence; 0% = unstimulated blank wells;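 active means dye signal at least 3 control SD above or below untreated wells in both duplicates, raw fluorescence within 3, either direction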;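 further: percent is based on the flux ratio of peak minus minimum fluorescence over baseline F0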
CHO-K1 Tl ctr: nonspecific thallium flux increase in parental CHO-K1, confirmation, counter-screen for KCNQ2 potentiator project, cell-based, FluxOR thallium flux, duplicate; shares compounds with KCNQ2 pot; parental CHO-K1 cells, FluxOR thallium flux fluorescence; zero = vehicle mean+3SD, 100% = vehicle-minus-blank window; activity increase over 3SD of controls, % at 10 µM; actives 43% (n = 1,200); AID 2282, 2010;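 active means signal rise of at least 3 SD above the untreated control mean, in both duplicate wells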;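 further: counter screen of KCNQ2 potentiator hits so any rise reflects channel-independent effects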
KCNQ1 sel pot: human KCNQ1 channel potentiation off-target, confirmation, selectivity assay for KCNQ2 potentiator project, cell-based, CHO, FluxOR thallium flux | shares compounds with KCNQ2 pot | CHO KCNQ1 stable, FluxOR thallium flux fluorescence; beyond 3SD, as % of vehicle-control signal | activation over 3SD threshold, % at 10 µM | actives 28% (n = 1,200);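 active means fluorescence ratio rise of at least 3 SD of vehicle wells above their mean, in both replicate wells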;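 further: 0% = vehicle mean plus 3 SD and 100% = vehicle minus unstimulated blank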
KCNQ2 pot confirm: rat KCNQ2 channel potentiators, confirmation, cell-based, CHO, FluxOR thallium flux, duplicate; potentiation, less the hit threshold, % at 10 µM; shares compounds with KCNQ2 pot; CHO-KCNQ2 cells, FluxOR thallium flux fluorescence; AID 2287, 2010; actives 68% (n = 1,200);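 active means fluorescence ratio rising 3 SD or more over the vehicle control mean in both replicates, plus primary screen hit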;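 further: peak minus minimum thallium fluorescence divided by baseline after K/Tl stimulus; 0% = vehicle mean plus 3 SD and 100% = vehicle minus unstimulated blank difference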
Kir21 spec: mouse Kir2.1 channel activation off-target, confirmation, selectivity assay for KCNQ2 potentiator project, cell-based, HEK293, FluxOR thallium flux | AID 2345, 2010 | HEK293 Kir2.1, FluxOR thallium flux fluorescence | actives 2% (n = 1,200) | shares compounds with KCNQ2 pot | activity over 3SD threshold, % at 10 µM;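 active means fluorescence ratio rise of at least 3 SD above the vehicle-control mean, seen in both replicates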;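 further: 0% = vehicle mean plus 3 SD and 100% = vehicle minus no-stimulus blank window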
KCNQ2 W236L pot: potentiators of retigabine-insensitive KCNQ2 W236L, mechanism study for KCNQ2 potentiator project, cell-based, rat KCNQ2 W236L, CHO, automated patch clamp; shares compounds with KCNQ2 pot; actives 10% (n = 940); automated patch clamp current; current increase over 3SD of negative controls (%), hits give high values, % at 25 µM;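 active means current increase at least 3 SD of the untreated controls above them in both duplicate recordings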
Starred values were filed as active, the others as inactive; i = inactive; x = not tested or not shown. Shown are actives, neighbours in structure and some others; about 1.6% of the full set was active somewhere.

SMILES	KCNQ2 pot	KCNQ2 inh	Kir21 confirm	HEK293 ctr	others
COc1ccc(C(=O)OC(COc2ccccc2)Cn2ccnc2)cc1 (centres undefined)	x	i	54%*	i
CSc1ccc(CN(C)C(C)C(=O)NCc2ccccc2)cc1 (centres undefined)	x	i	34%*	i
COc1cc(NC(=O)COc2ccc(Cl)cc2)ccc1NC(=O)C(C)C	x	i	x	x
COc1ccccc1NC(=O)c1cnc(SCC(=O)NCC2CCCO2)n(C)c1=O (centres undefined)	0.64	i	x	x
Cc1ccc(C)c(OCc2cc(C(=O)N3C[C@@H](C)O[C@@H](C)C3)no2)c1	1.4	i	x	x
O=C(NC(=S)Nc1ccccc1)c1csnn1	18*	i	i	487%*	CHO-K1 Tl ctr=-18;KCNQ1 sel pot=-13;KCNQ2 pot confirm=73*;Kir21 spec=-5;KCNQ2 W236L pot=i
CCOc1ccc(C(C)NC(=S)NC2CCCCC2)cc1OCC (centres undefined)	2.3	i	x	x
CC(C)N(Cc1ccccc1)S(=O)(=O)c1ccc(Cl)nc1	x	i	65%*	i
Cc1ccc(NS(=O)(=O)c2ccc(C(=O)OCC(=O)NCC3CCCO3)cc2)cc1 (centres undefined)	x	i	x	x
CCOC(=O)C(=CNc1ccc(S(N)(=O)=O)cc1)C(=O)OCC	x	i	x	x
Cc1ccc([N+](=O)[O-])cc1S(=O)(=O)NCC1COc2ccccc2O1 (centres undefined)	x	i	73%*	i
O=C(NCc1csc(-c2cccs2)n1)C1CCCCC1	x	i	x	x
CCN(CC)C(=S)NC(=O)c1ccc(OC)c(Br)c1	2.2	i	x	x
Cc1ccccc1-n1ncc(C(C)NS(=O)(=O)c2ccccc2Cl)c1C (centres undefined)	x	i	x	x
CCN(CC(=O)NCc1cccs1)C(=O)c1cccc(S(=O)(=O)Nc2ccccc2Cl)c1	x	i	x	x
COc1ccc(C(=O)N2c3ccccc3C=CC2C#N)cc1 (centres undefined)	0.44	i	x	x
O=C(Cc1ccccc1)N/N=C/c1cc(Br)cc(Br)c1O	7*	i	i	i	CHO-K1 Tl ctr=4.9*;KCNQ1 sel pot=-25;KCNQ2 pot confirm=-9;Kir21 spec=-36;KCNQ2 W236L pot=i
COc1ccc(F)cc1S(=O)(=O)N1CC(C)CC(C)C1 (centres undefined)	x	i	44%*	i
O=c1c2ccccc2nc2ccc(NCc3ccco3)nn12	0.02	i	x	x
COc1ccc(C(=O)N2CCN(CCc3ccccc3)CC2)cc1[N+](=O)[O-]	0.21	i	x	x
Cc1ccc(C(C)(C)C)c(SCC(=O)Nc2nnc(C)s2)c1	1.4	i	x	x
Clc1ccc(OCCCNCc2ccccc2)c(Br)c1	x	i	9.5%*	74%*
CN(C)CCNC(=O)/C(=C/c1ccc(-c2ccc(Cl)cc2)o1)NC(=O)c1ccccc1	x	i	x	x
COC(=O)c1ccc(COc2ccccc2/C=N/NS(=O)(=O)c2ccc(C)cc2)cc1	x	i	x	x
CC(=O)Nc1ccc(NC(=O)CN(c2cc(Cl)ccc2Cl)S(C)(=O)=O)cc1	0.89	i	x	x
SMILES	KCNQ2 pot	KCNQ2 inh	Kir21 confirm	HEK293 ctr	others
Cc1ccccc1Nc1nc(N)nc(COC(=O)CCS(=O)(=O)c2ccccc2)n1	1.7	i	x	x
O=C(CSCc1ccc(Br)cc1)Nc1ccccc1C(=O)N1CCOCC1	x	i	x	x
O=C(NC(=S)Nc1ccccc1Cl)c1ccco1	11*	i	i	154%*	CHO-K1 Tl ctr=-15;KCNQ1 sel pot=-17;KCNQ2 pot confirm=4.7*;Kir21 spec=-30;KCNQ2 W236L pot=i
O=C(O)CN1CCCC1=Nc1ccccc1	x	i	x	x
CCN1CCc2c(C#N)c(NCc3ccccc3)nc(N(CC)CC)c2C1	9.1*	i	i	i	CHO-K1 Tl ctr=-8;KCNQ1 sel pot=-22;KCNQ2 pot confirm=31*;Kir21 spec=-49;KCNQ2 W236L pot=i
CN(C)CCC(=O)C(Cc1ccccc1)c1ccccc1 (centres undefined)	x	i	x	x
COc1ccc(/C=C(\NC(=O)c2ccc([N+](=O)[O-])cc2)C(=O)NCCCn2ccnc2)cc1	x	i	x	x
CCN1C(=O)CSc2ccc(C(=O)NCc3ccc(OC)cc3)cc21	0.62	i	58%*	i
Brc1nnc2n1-c1ccccc1Sc1ccccc1-2	1.9	i	28%*	66%*
Fc1cccc2sc(Nc3nnc(-c4ccccc4)o3)nc12	26*	i	i	449%*	CHO-K1 Tl ctr=1.3*;KCNQ1 sel pot=-21;KCNQ2 pot confirm=62*;Kir21 spec=1.1*;KCNQ2 W236L pot=i
COc1ccc(CNC(=O)CN2C(=O)COc3ccc(S(=O)(=O)N4CCCCC4)cc32)cc1	x	i	x	x
Cc1cc(C)c(NC(=O)CC(=O)c2ccccc2)c(Cl)c1	1.9	i	x	x
O=C1NC(=S)S/C1=C\c1cc2ccccc2nc1N1CCCCC1	5.5*	i	i	i	CHO-K1 Tl ctr=23*;KCNQ1 sel pot=-17;KCNQ2 pot confirm=21*;Kir21 spec=-21;KCNQ2 W236L pot=i
O=[N+]([O-])c1ccc(Sc2nccn2Cc2ccccc2)c([N+](=O)[O-])c1	x	i	52%*	i
CN(C)S(=O)(=O)c1cccc(NC(=O)CC23CC4CC(CC(C4)C2)C3)c1	4.9	i	x	x
CCC(=O)c1ccc(OCc2ccc(C(=O)c3ccccc3)cc2)cc1	x	i	x	x
CCCCNC(=O)c1c(CSc2ccccc2)noc1C(=O)NCc1ccccc1	0.94	i	x	x
CC1=CC(C)(C)n2c(O)c(N=NC(N)=S)c3c(C)c(C)cc1c32	1.9	i	x	x
COc1ccc(-c2nc(=S)c3ccc4ccccc4c3[nH]2)cc1	20*	i	i	152%*	CHO-K1 Tl ctr=-16;KCNQ1 sel pot=-48;KCNQ2 pot confirm=23*;Kir21 spec=-31;KCNQ2 W236L pot=i
CN(C(=O)Cn1c(=O)oc2cc(S(=O)(=O)N3CCCC3)ccc21)C1CCCCC1	0.3	i	x	x
Cc1ccc(NC(=S)NNC(=O)c2ccc(N3CCOCC3)c([N+](=O)[O-])c2)cc1C	x	i	x	x
